These results are taken from PubChem BioAssay (NCATS).

Each structure is given as a SMILES string. “And” between values parts separate entries of the source, which are not always exact repeats. Equal values may be shown once. Results filed as inconclusive are left out. The source made the active and inactive calls. Unless noted, calls follow the shape of the dose curve; as a rule, active = well fitted curve in the direction sought with a large enough effect; inconclusive = small, poorly fitted or top-dose-only effect, or another doubt; inactive = no such curve, though single readings can be large; an effect the other way counts as inactive or inconclusive.

The target in test [1] is Rap guanine nucleotide exchange factor 4 (Homo sapiens) (UniProt Q8WZA2). Kind of test: Confirmatory qHTS for agonist of cAMP-regulated guanine nucleotide exchange factor 4 (EPAC2) (AID 1645884).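 Also: nucleotide exchange releases bodipy-GDP from Rap1 and this lowers its fluorescence; % is scaled to controls: 0 for no effect and ±100 for the full control effect; nearly all actives have a fitted effect of over 65% in size.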 The note with it: EPAC2 GEF activity, Rap1B-BODIPY-GDP fluorescence; series mostly up to 154 µM.
The target is the same in test [2]. Put plainly: Confirmatory qHTS for antagonist of cAMP-regulated guanine nucleotide exchange factor 4 (EPAC2) (AID 1645885). Also: nearly all actives have a fitted effect of over 25% in size. Also: potency is read from the fitted curve at half-maximal effect. As to activity change, negative = inhibition: % is scaled to controls: 0 for no effect and ±100 for the full control effect. The note with it: EPAC2 Rap1B-BODIPY-GDP exchange fluorescence, biochemical; series mostly up to 114 µM. On the technique in general: qHTS replaces the single test concentration by a dilution series.
A short description of test [3]: NCATS anti-infectives library activity on HEK293 viability as a counter-qHTS vs the C. elegans viability qHTS (AID 1745854).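 Also: HEK293 cells exposed to compounds for 24 hr before the viability read; % is scaled to controls: 0 for no effect and ±100 for the full control effect.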 Particulars: HEK293 viability counter-screen; series mostly up to 41.8 µM. The gist of the method: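 Cytotoxicity in human HEK293 cells is measured by ATP-dependent CellTiter-Glo luminescence following a 24 hr incubation with titrated library compounds at 37C. Top final concentration is 41.7 uM.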

For test [4], the target named is Catechol O-methyltransferase (Homo sapiens) (UniProt P21964). Put plainly: Confirmatory Screen for Target Class Profiling of Small Molecule Inhibitors of Methyltransferases (AID 1745852; calls by dose curve; also: potency is read from the fitted curve at half-maximal effect; as to activity change, negative = inhibition: % is scaled to controls: 0 for no effect and ±100 for the full control effect). Particulars: MTase-Glo luminescence, SAH detection, recombinant enzyme; measured here: COMT max response; stronger effect = lower value.
Test [5] deals with Guanidinoacetate N-methyltransferase (Homo sapiens) (UniProt Q14353). The test is described as above. Particulars: MTase-Glo luminescence, SAH detection, recombinant enzyme; activity change, negative = inhibition: at 57.3 µM (top of the series).
Test [6] deals with Nicotinamide N-methyltransferase (Homo sapiens) (UniProt P40261). The description is as above. Particulars: MTase-Glo luminescence, SAH detection, recombinant enzyme; measured here: NNMT max response; stronger effect = lower value.
In test [7] the target is Phenylethanolamine N-methyltransferase (Homo sapiens) (UniProt P11086). The test is described as above. The note with it: MTase-Glo luminescence, SAH detection, recombinant enzyme; measured here: PNMT max response; stronger effect = lower value.
Test [8] is described as follows: NCATS anti-infectives library activity on the primary C. elegans qHTS viability assay (AID 1745855; calls by dose curve; also: potency is read from the fitted curve at half-maximal effect). Particulars: C. elegans worm area imaging, day 7; series mostly up to 41.8 µM. In a few lines:
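Viability is taken from GFP fluorescence of PE254-GFP-FLuc C. elegans imaged by laser cytometry over 7 days. Ten L1 worms per well grow at 21 °C on TOP10 E. coli capsules with titrated compound; levamisole marks toxicity.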

The target of test [9] is Rap guanine nucleotide exchange factor 3 (Homo sapiens) (UniProt O95398). Kind of test: Counterscreen qHTS for antagonist of cAMP-regulated guanine nucleotide exchange factor 3 (EPAC1) (AID 1645888).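 Also: fluorescence loss as bound BODIPY-GDP is released from Rap1B; % of control where 0% means no effect.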 Particulars: Rap1B-BODIPY-GDP nucleotide exchange, fluorescence; series mostly up to 30.8 µM. In a few lines: (§1)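 Rap1B–BODIPY-GDP (250 nM) with 50 uM GDP; compounds pin-transferred to 9.74 nM–152 uM final (activator) or from 7.32 nM upwards (inhibitor). Fluorescence Ex/Em 480/540 nm read at 5 and 30 min, then after adding cAMP or buffer, at room temperature.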
(A counterscreen serves to expose hits that act by an unwanted route or on another target.)

Test [10] has the same target. Put plainly: Counterscreen qHTS for agonist of cAMP-regulated guanine nucleotide exchange factor 3 (EPAC1) (AID 1645889). Also: % of control where 0% means no effect; nearly all actives have a fitted effect of over 40% in size. The note with it: EPAC1 Rap1B-BODIPY-GDP exchange, fluorescence; series mostly up to 30.8 µM. In a few lines: as §1

Rap guanine nucleotide exchange factor 4 (Homo sapiens), sequence (Q8WZA2 whole entry, looked up): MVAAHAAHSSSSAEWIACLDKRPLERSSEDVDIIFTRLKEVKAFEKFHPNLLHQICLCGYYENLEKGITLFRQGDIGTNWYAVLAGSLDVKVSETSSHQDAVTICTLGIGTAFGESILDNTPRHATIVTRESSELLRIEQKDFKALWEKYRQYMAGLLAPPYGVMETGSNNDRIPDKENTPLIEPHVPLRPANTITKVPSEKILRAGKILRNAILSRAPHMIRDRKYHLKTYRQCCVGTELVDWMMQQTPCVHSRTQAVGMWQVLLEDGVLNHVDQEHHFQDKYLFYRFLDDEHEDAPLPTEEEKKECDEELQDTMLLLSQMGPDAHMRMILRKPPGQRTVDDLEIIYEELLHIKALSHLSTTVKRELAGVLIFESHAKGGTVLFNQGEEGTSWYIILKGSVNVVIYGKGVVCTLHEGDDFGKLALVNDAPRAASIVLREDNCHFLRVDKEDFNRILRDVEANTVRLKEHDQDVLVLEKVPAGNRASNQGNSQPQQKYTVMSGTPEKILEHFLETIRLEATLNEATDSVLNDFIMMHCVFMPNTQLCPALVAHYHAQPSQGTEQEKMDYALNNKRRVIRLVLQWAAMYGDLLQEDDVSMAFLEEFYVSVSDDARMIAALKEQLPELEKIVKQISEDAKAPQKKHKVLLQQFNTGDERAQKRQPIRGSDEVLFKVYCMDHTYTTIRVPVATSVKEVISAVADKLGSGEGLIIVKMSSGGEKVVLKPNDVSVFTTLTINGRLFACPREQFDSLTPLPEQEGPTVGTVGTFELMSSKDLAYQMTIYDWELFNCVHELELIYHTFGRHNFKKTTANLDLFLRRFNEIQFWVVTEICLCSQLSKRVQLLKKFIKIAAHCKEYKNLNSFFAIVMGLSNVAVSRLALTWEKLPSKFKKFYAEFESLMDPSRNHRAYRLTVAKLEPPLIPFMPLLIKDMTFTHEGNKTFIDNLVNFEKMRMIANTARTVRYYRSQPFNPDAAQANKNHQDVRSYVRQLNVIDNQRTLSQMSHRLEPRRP
Nicotinamide N-methyltransferase (Homo sapiens), sequence (P40261 whole entry, looked up): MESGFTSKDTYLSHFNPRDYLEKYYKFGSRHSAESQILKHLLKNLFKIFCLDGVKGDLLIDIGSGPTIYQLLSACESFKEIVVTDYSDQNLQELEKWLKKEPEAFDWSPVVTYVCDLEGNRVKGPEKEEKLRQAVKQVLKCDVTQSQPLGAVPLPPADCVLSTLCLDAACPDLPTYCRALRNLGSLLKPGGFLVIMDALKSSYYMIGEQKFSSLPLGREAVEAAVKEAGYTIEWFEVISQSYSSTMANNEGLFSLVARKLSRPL
Phenylethanolamine N-methyltransferase (Homo sapiens), sequence (P11086 whole entry, looked up): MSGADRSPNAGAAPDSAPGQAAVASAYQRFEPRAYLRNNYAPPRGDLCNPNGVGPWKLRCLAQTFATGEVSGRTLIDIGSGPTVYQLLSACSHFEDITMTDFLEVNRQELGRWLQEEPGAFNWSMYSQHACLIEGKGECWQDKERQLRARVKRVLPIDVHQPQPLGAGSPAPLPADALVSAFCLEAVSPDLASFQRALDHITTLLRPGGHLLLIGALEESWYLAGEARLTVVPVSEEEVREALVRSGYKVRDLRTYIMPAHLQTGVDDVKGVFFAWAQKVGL
Catechol O-methyltransferase (Homo sapiens), sequence (P21964 whole entry, looked up): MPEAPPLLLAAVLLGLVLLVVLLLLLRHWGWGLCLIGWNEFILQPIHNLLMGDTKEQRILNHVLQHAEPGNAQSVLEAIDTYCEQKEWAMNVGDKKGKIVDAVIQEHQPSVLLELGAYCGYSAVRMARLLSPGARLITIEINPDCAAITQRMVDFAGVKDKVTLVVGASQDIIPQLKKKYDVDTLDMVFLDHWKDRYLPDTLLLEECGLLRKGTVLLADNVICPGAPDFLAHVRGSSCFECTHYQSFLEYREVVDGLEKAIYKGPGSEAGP
Rap guanine nucleotide exchange factor 3 (Homo sapiens), sequence (O95398 whole entry, looked up): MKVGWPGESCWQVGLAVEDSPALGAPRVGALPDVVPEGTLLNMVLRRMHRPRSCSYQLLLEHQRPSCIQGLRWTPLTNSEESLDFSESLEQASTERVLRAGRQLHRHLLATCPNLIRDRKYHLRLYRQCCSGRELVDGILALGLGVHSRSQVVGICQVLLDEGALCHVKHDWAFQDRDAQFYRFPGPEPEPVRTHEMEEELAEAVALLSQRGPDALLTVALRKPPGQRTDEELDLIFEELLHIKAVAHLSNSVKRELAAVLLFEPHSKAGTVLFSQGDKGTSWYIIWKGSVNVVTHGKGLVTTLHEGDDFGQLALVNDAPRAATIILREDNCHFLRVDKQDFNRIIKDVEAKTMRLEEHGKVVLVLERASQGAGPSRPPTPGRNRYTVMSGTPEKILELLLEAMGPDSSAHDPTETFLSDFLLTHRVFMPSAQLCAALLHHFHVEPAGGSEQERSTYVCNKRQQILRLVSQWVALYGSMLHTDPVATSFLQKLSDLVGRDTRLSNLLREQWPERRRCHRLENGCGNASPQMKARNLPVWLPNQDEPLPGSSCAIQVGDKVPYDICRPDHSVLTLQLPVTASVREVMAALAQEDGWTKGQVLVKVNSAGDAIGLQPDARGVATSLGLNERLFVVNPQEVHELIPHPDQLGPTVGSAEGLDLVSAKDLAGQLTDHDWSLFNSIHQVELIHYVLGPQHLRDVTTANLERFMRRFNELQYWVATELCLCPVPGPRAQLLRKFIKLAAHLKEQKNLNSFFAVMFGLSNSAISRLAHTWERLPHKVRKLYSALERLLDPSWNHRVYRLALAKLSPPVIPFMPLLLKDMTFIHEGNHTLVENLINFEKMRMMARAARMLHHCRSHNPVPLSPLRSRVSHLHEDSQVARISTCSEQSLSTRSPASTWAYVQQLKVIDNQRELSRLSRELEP

On to `C[C@@H](O[C@H]1OCCN(Cc2n[nH]c(=O)[nH]2)[C@@H]1c1ccc(F)cc1)c1cc(C(F)(F)F)cc(C(F)(F)F)c1`, for which the Potency entry in test [1] was “inactive”. Moreover, the Potency in test [2] is 22.1 µM (active).

Turning to `O=C(O)c1nc(=O)[nH]c(=O)[nH]1`, in [3], the outcome was “inactive”.

Take `CNC(=O)c1ccc2c(C(=Nc3cccc(CN(C)C)c3)c3ccccc3)c(O)[nH]c2c1`: the activity was -17.1% in test [4], -21.7% in test [6] and -16.3% in test [7]. Further, the activity change, negative = inhibition in test [5] was -9.55%.

Regarding `CC(C)[C@H](O)C(=O)N[C@@H](C)C(=O)N[C@@H]1C(=O)N(C)CCc2ccccc21`, the outcome in test [3] is “inactive”.

For `CN1CCc2c(n(Cc3ccc(C(=O)NO)cc3)c3ccccc23)C1`, the activity in [4] is 0%; in [6] it was -0.568%; in test [7], 4.88%. Moreover, in test [5], the activity change, negative = inhibition came out at 0.311%.

With `Fc1ccc(CNc2ncnc3ccc(F)cc23)cc1`, the outcome in test [3] was “inactive”.

Turning to `CC(C)(F)C[C@H](N[C@@H](c1ccc(-c2ccc(S(C)(=O)=O)cc2)cc1)C(F)(F)F)C(=O)NC1(C#N)CC1`, in test [3], the outcome is “inactive”.

Take `Cc1ccccc1-n1c(Cn2nc(-c3cccc(O)c3)c3c(N)ncnc32)nc2cccc(C)c2c1=O`: the activity was -10.8% in test [4], -28.8% in test [6] and 1.94% in test [7]. For the same compound, the activity change, negative = inhibition in test [5] came out at 0%.

As for `CNC(=O)[C@H](Cc1ccccc1)NC(=O)[C@H](CC(C)C)[C@H](CSc1cccs1)C(=O)NO`, in test [3], the outcome was “inactive”.

Take `CN(C)CCCNC(=O)c1ccc(-c2cc(O)c3ncccc3c2)cc1`: the activity in test [4] was -84% and -99.6%; in test [6], -0.93% and -8.84%; in [7], -2.71% and -2.66%. In [5], the activity change, negative = inhibition was 2.82% and 3.64%. Moreover, the Potency result in test [8] is “inactive”.

Take `Cc1cn([C@@H]2C[C@@H](O)[C@H](CO)O2)c(=O)[nH]c1=O`: the outcome in test [3] was “inactive”.

On to `CCOC(=O)c1c(CSc2ccccc2)n(C)c2cc(Br)c(O)c(CN(C)C)c12`, for which the outcome in [3] was “inactive”.

Take `COc1ccc(-c2nc3ccc(C4=NNC(=O)CC4C)cc3[nH]2)cc1` (centres undefined): the outcome in test [3] was “inactive”.

For the compound `Cc1cc2nc3c(=O)[nH]c(=O)nc-3n(CC(O)C(O)C(O)CO)c2cc1C` (centres undefined), the Potency result in test [2] is “inactive”.

Take `CC1(COc2ccc3c(c2)ncn3-c2ccc3cccc(N4CCC(N)CC4)c3n2)COC1`: the activity is -30.2% in test [4], -29.9% in test [6] and -30.6% in [7]. The Potency in test [5] is 42.9 µM (active).

`Nc1ncnc2c1c(-c1cccc(OCc3ccccc3)c1)cn2C1CC(CN2CCC2)C1` (centres undefined): the figures for the activity in test [4], in test [6] and in test [7] were -26%, -29.1% and -91.7%, respectively. Also, in [5], the Potency was 30.4 µM (active).

With `Cc1ccc(S(=O)(=O)OCC(=O)Nc2ccc(C(=O)O)c(O)c2)cc1`, the outcome in [3] was “inactive”. Moreover, in test [8], the Potency was 12.9 µM (active).

`CNC(=O)c1c(-c2ccc(F)cc2)oc2cc(N(CCO)S(C)(=O)=O)c(C3CC3)cc12`: the outcome in test [3] is “inactive”.

For `CN(C)CCN(Cc1ccc(Cl)cc1)c1ccccn1`, the outcome in [3] was “inactive”.

With `c1cc(OCCN2CCCCC2)cc(-c2n[nH]c3ccc(-c4ncn[nH]4)cc23)c1`, the activity is -3.59% in test [4], -12.9% in [6] and -6.71% in test [7]. Besides, the activity change, negative = inhibition in [5] stood at 2.7%.

Consider `CC(C)CN(C[C@@H](O)[C@H](Cc1ccccc1)NC(=O)O[C@H]1CO[C@H]2OCC[C@H]21)S(=O)(=O)c1ccc(N)cc1`, for which, in [3], the outcome is “inactive”.

Consider `N[C@@H](CC(=O)N1CCn2c(nnc2C(F)(F)F)C1)Cc1cc(F)c(F)cc1F`, for which, in test [3], the outcome was “inactive”.

With `Nc1[nH]nc2nnc(-c3c(-c4ccccc4)nn4ccccc34)cc12`, the results for the activity in test [4], in test [6] and in [7] were -90.6%, -76.8% and -92.5%, respectively. Also, the Potency in test [5] is 19.2 µM (active).

Regarding `Nc1ncnc2c1ncn2[C@@H]1O[C@H](CO)[C@@H](O)[C@@H]1O`, the outcome in test [3] was “inactive”.

Regarding `O=c1cc(-c2ccc(O)c(O)c2)oc2cc(O)cc(O)c12`, the Potency result in [1] and in test [2] was “inactive” in each case. In addition, the outcome in test [9] and in test [10] was “inactive” each time.

As to `NC(=O)c1nnn(Cc2cc(Cl)c(C(=O)c3ccc(Cl)cc3)c(Cl)c2)c1N`, the activation in test [1] was 5.43% [at 17.1 µM, percent relative to cAMP agonist control] (inactive). The activity change, negative = inhibition in [2] was -14.9% [at 12.7 µM] (inactive). Further, the outcome in [9] and in test [10] was “inactive” in each case.

As to `Cc1ccc2c(c1)c1c(n2CCc2ccc(C)nc2)CCN(C)C1`, the activity in test [4] was -6.68%; in test [6], -13.3%; in test [7], -2.48%. Also, the activity change, negative = inhibition in [5] was -3.88%.

`CC(=O)Nc1cccc(-n2c(=O)n(C3CC3)c(=O)c3c(Nc4ccc(I)cc4F)n(C)c(=O)c(C)c32)c1`: in [8], the Potency is 2.3 µM (active).

Consider `COc1ccc2ccc(=O)oc2c1CC=C(C)C`, for which the outcome in test [3] is “inactive”.

Consider `C[C@@]1(c2cc(-c3cncnc3)c(F)cc2F)CCSC(N)=N1`, for which, in test [3], the outcome was “inactive”.

As to `Cc1ccc2c(=O)c3cccc(CC(=O)O)c3oc2c1C`, the outcome in [3] was “inactive”.

Consider `NS(=O)(=O)c1ccc(Nc2nc(OCC3CCCCC3)c3[nH]cnc3n2)cc1`, for which the activity in test [4] was -14.9%; in test [6], -73.9%; in test [7] it was -14.7%. The activity change, negative = inhibition in test [5] is -2.65%.

As for `c1ccc(-c2oc3ncnc(NC[C@@H]4CCCO4)c3c2-c2ccccc2)cc1`, the activity is -58.1% in [4], -46.6% in test [6] and -56.7% in test [7]. The Potency in [5] was 24.1 µM (active).

Turning to `Clc1ccc(C2(c3ccc(-c4cn[nH]c4)cc3)CCNCC2)cc1`, the activity is 0.191% in test [4], -22.3% in test [6] and -4.19% in [7]. Besides, the activity change, negative = inhibition in test [5] worked out at 0%.

In the case of `CNC1CCC(N(Cc2cccc(-c3ccncc3)c2)C(=O)c2sc3ccccc3c2Cl)CC1` (centres undefined), the activity is -14.8% in test [4], -65.2% in test [6] and -20.3% in [7]. Moreover, the activity change, negative = inhibition in [5] is -1.13%.

For the compound `CCN1C[C@H](C)n2c(c(O)c3c(=O)n(Cc4ccc(F)c(Cl)c4)nc(C(=O)NC)c32)C1=O`, in [3], the outcome was “inactive”. For the same compound, the Potency entry in [8] is “inactive”.

As for `CC(C)CNc1ccnc(NCc2csc(-c3ccccc3)n2)n1`, the activity was -9.21% in [4], -34.7% in [6] and -20.3% in [7]. For the same compound, the activity change, negative = inhibition in test [5] was -8.39%.

In the case of `COc1cc2c(cc1Cc1cccc(Cl)c1F)c(=O)c(C(=O)O)cn2[C@H](CO)C(C)C`, the outcome in test [3] is “inactive”.

On to `CCN1CCC(n2cc(CNc3cc(Cl)c4ncc(C#N)c(Nc5ccc(F)c(Cl)c5)c4c3)nn2)CC1`, for which the activity in test [4] is -89.7%; in test [6] it was -81.6%; in test [7], -91.4%. For the same compound, the Potency in test [5] is 10.8 µM (active).
